Measurements: PubChem BioAssay AID727 (The Scripps Research Institute Molecular Screening Center, 2007)
In all, about 97,000 compounds went through this assay and about 810 (0.84%) were called active. Only a selection was taken, and actives are over-represented in it overall. A number with no mark means an inactive call. No stated cut-off is given here; in the data, active means inhibition above about 19%; inactive means the rest.

biological target: Focal adhesion kinase 1 (Homo sapiens) (UniProt Q05397); assay: FAK kinase inhibitors, primary screen, biochemical (AID 727); conditions: biochemical FAK kinase activity assay; stronger effect = higher value;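 tested at 7 µM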;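 further: 0% = DMSO and 100% = reference compound high control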
Sequence (Q05397 whole entry, looked up): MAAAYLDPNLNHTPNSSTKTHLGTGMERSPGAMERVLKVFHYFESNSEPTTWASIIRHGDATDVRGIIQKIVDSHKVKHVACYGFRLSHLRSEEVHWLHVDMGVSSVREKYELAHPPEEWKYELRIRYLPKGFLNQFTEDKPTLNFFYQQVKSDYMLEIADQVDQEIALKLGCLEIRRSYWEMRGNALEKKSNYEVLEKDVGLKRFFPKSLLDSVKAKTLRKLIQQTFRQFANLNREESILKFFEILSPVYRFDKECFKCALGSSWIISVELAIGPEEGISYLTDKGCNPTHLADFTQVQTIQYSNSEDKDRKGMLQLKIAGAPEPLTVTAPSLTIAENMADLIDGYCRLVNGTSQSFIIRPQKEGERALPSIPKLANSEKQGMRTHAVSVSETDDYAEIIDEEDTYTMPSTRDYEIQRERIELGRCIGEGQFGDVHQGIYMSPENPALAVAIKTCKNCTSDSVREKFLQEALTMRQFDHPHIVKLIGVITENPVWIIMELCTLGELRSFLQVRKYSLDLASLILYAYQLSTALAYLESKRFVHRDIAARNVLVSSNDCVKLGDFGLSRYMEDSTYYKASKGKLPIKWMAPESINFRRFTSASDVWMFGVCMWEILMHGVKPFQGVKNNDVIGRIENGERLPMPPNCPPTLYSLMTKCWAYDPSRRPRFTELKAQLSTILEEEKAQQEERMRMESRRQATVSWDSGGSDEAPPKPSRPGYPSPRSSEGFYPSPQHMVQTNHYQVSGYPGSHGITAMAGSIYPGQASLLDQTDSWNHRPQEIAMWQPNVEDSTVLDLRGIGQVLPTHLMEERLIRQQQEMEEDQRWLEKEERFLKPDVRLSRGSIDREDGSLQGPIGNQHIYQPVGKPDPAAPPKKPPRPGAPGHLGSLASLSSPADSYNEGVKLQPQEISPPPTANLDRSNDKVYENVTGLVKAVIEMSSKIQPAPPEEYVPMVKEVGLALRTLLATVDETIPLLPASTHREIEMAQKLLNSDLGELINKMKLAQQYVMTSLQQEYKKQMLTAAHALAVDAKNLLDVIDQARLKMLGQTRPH

Row | Structure (SMILES) | inhibition
1 | CCOC(=O)c1c(NC(=O)CSc2nnc(C)c(=O)[nH]2)sc2c1CCC2 | -5.37%
2 | CCOC(=O)c1c(N)sc(C(C)=O)c1C | -0.36%
3 | CNC(=O)CSc1nnnn1-c1ccc(C)cc1C | 2.36%
4 | CCn1c(SCc2ccc(C)cc2)nnc1-c1nn(-c2ccccc2)ccc1=O | 3.11%
5 | CCN(CC)S(=O)(=O)c1cc([N+](=O)[O-])ccc1NNC(=O)Nc1ccccc1 | 22.7% (active)
6 | Cn1cccc1C(=O)Nc1nccs1 | 25.5% (active)
7 | COc1ccc(NC(=O)ON=C2c3ccccc3-c3ccccc32)cc1 | 35% (active)
8 | Cn1c(CCN2CCCCCC2)nc2cc(NC(=O)Nc3ccccc3)ccc21 | 22.2% (active)
9 | Brc1ccc(/C=N/N2CCN(C3c4ccccc4-c4ccccc43)CC2)s1 | -1.5%
10 | O=c1c2ccccc2c(-c2ccc(F)cc2)nn1-c1ccc(C(F)(F)F)cc1 | -9.67%
11 | Cc1nn(Cc2ccc(C(=O)N3N=C(C(F)F)CC3(O)C(F)F)cc2)c(C)c1[N+](=O)[O-] (stereo not given) | -1.38%
12 | O=c1c2c(nc3nc[nH]n13)CCC2 | -0.92%
13 | Cc1ccc(CN(N=Nc2nonc2N)c2nonc2N)c(C)c1 | -1.18%
14 | CN(C)/C=C(\C#N)C(=O)c1cccnc1Oc1ccc(F)cc1F | -5.85%
15 | Cc1ccc(OCC(=O)N/N=C/c2ccncc2)cc1 | 1.58%
16 | C=CCNc1nc(N)c(C(=C(C#N)C#N)c2ccccc2)s1 | 9.82%
17 | Cc1cccc(N2CCN(C(=O)c3cnn4c(C(F)F)cc(-c5ccccc5)nc34)CC2)c1C | 2.11%
18 | COc1ccc(C(=S)Nc2ccccc2)cc1 | -5.15%
19 | Cc1ccc(/C=N\n2c(-c3ccccc3)n[nH]c2=S)s1 | 0.69%
20 | Nc1c(-c2ccc(F)cc2)cnc2ncnn12 | 19.1% (active)
21 | C=C(C)CNC(=S)/N=c1\scc(C)n1CC | -6.21%
22 | O=C(CSc1nc2[nH]ncc2c(=O)n1-c1ccccc1)N1CCCc2ccccc21 | 0.8%
23 | Cc1nn(C)c(Oc2ccccc2)c1CCNS(=O)(=O)c1ccc(F)cc1 | 0.76%
24 | CC(C)CC(N=C1NC(C)(C)Cc2ccccc21)C(=O)O (stereo not given) | -1%

Row | Structure (SMILES) | inhibition
25 | CCOc1ccc(C(O)Cn2c(=N)n(CCN3CCCCC3)c3ccccc32)cc1 (stereo not given) | 0.54%
26 | Cc1cccc(N(C(=O)Cc2cccs2)C(C(=O)NC2CCCC2)c2ccsc2)c1 (stereo not given) | 2.56%
27 | Cc1nnc2sc(-c3ccco3)nn12 | 0.33%
28 | CC1CCN(C(=O)c2cc3nc(C4CC4)cc(C(F)(F)F)n3n2)CC1 | 0.8%
29 | Cc1ccc2c(c1)N(CC(=O)N(Cc1ccccn1)Cc1ccco1)C(=O)C(C(C)C)O2 (stereo not given) | 0.38%
30 | O=C(c1ccc2c(c1)C(=O)N(c1ccc(Cl)cc1)C2=O)N1CCN(c2ccccn2)CC1 | 22.9% (active)
31 | COC(=O)CN(C(=S)Nc1ccc(Cl)cc1)C1CC(=O)N(c2ccc(OC)cc2)C1=O (stereo not given) | 1.24%
32 | CCOC(=O)CNC(=O)CSc1nnnn1-c1cc(C)ccc1C | -0.99%
33 | OC(C#CCN1CCOCC1)(c1ccccc1)C1CCCCC1 (stereo not given) | 0.89%
34 | O=C(Cn1cc(/C=N/NC(=O)c2cccc(C(F)(F)F)c2)c2ccccc21)Nc1ccc(F)cc1 | -6.09%
35 | COc1ccc(-c2[nH]nc(-c3ccccc3)c2-c2nc3ccccc3[nH]2)cc1 | -5.4%
36 | Cc1cc(NC(=O)Nc2ccccc2)n(-c2ccccc2)n1 | -1.43%
37 | CCN(CC)S(=O)(=O)c1ccc2c3c(cccc13)C(=O)S2 | 36% (active)
38 | CCC(C)NC(=O)CCCc1ccccc1 (stereo not given) | 2.61%
39 | COc1ccccc1OCCNc1cc(N2CCOCC2)ccc1[N+](=O)[O-] | 0.07%
40 | N=c1c2c3c(sc2nc2n1CCCCC2)CCCC3 | 0.27%
41 | CC(=O)c1ccc(Cc2ncc(C(F)(F)F)cc2Cl)s1 | 32.1% (active)
42 | COc1ccc(C)cc1N(C)C(=O)c1coc(=O)c2ccccc12 | 1.58%
43 | Cc1ccc(C(c2nnnn2CS(=O)(=O)c2ccc(C)cc2)N2CCC(C)CC2)cc1 (stereo not given) | -7.49%
44 | Cc1[nH]c2ccccc2c1C(=O)COC(=O)C(C)C | -1.84%
45 | COc1cc(OC)c(NC(=O)c2ccc(Br)o2)cc1Cl | 2.86%
46 | CCOC(=O)CSc1nc2ccc(C)cc2[nH]1 | -1.86%
47 | O=C(NC1CCN(C(=S)NCc2ccco2)CC1)c1ccc(F)cc1 | 2.16%
48 | Clc1ccccc1CSc1nnc(-c2ccco2)c(-c2ccco2)n1 | 31.9% (active)

Row | Structure (SMILES) | inhibition
49 | Nn1c(Cc2cccc3ccccc23)nnc1SCC(=O)N1CC(=O)Nc2ccccc21 | -1.43%
50 | CCN1C(=O)/C(=C\N2CCOCC2)SC1=S | -1.1%
51 | Cc1cccc(-n2nc3c(c2NC(=O)c2ccc(Br)o2)CSC3)c1C | -10.1%
52 | Cc1cc(C)c2c3c(sc2n1)C(c1ccccc1)C(C#N)=C(N)O3 (stereo not given) | 1.94%
53 | O=C(CSc1nc2cccnc2n1Cc1ccccc1)N1CCc2ccccc21 | 1.41%
54 | COc1nc(-c2ccc(Cl)cc2)ccc1-c1noc(-c2cccs2)n1 | -0.49%
55 | Cc1ccc(/C=N/NC(=O)Cn2nc(C)c(Br)c2C)o1 | -0.29%
56 | CC(=NCc1ccco1)C1=C(O)c2ccccc2C1=O | 27.9% (active)
57 | Fc1ccc(-c2ccc(-c3nn4c(-c5ccco5)nnc4s3)o2)cc1 | 19.2% (active)
58 | C/C=C/C(=O)OCC(=O)Nc1ccc(F)cc1Cl | -4.03%
59 | CCCSc1nsc(N)n1 | -4.41%
60 | O=[N+]([O-])c1ccccc1NCc1ccc(Cl)cc1 | 1.41%
61 | CCOC(=O)c1cnc(-c2ccccc2)nc1Oc1ccc(C)cc1 | 4.12%
62 | N#CC1=C(N)N(c2ccccc2)C2=C(C(=O)CCC2)C1c1ccccc1 (stereo not given) | 0.57%
63 | O=C(Nc1ccc(-n2ccnc2P(=O)(O)c2ccccc2)cc1)c1ccccc1Br | 22.8% (active)
64 | CCN(CC)S(=O)(=O)c1cccc(C(=O)Nc2ccccc2)c1 | 7.09%
65 | COc1ccc(N/N=C2/CCCCC2=O)cc1 | -0.48%
66 | CCCC(C)C(=O)Nc1ccc(NC(C)=O)cc1 (stereo not given) | 0.18%
67 | COC(=O)c1c(NC(=O)c2cccs2)sc2c1CCCC2 | -3.96%
68 | CCn1c(CNC(=O)c2ccccc2)nnc1SCC(=O)N1CCN(c2ccccc2)CC1 | 1.01%
69 | CN(CC(=O)Nc1cccc2c1CCCC2)S(=O)(=O)c1ccc(Cl)cc1 | 2.06%
70 | FC(F)(F)c1nnc2sc(-c3ccco3)nn12 | -8.22%
